“And” between values parts separate entries of the source, which are not always exact repeats. Equal values may be shown once. Among all 5,500 compounds or so, about 2,000 (36%) were called active. Inconclusive results (about 18%) are left out. No stated cut-off is given here; in the data, active means normalized growth mostly below about 0.91 (no sharp cut-off); inconclusive means no clear call, values can overlap the other calls; inactive means mostly above about 0.92. This is one part of the list.
Assay: chemical genetic growth profiling, strain panel (AID 1159580);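 further: tested at 20 µM; growth read once vehicle control cultures reached saturation at 30 °C; 1 = growth at the plate median or of vehicle wells; lower values mean less growth of the strain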
Conditions: growth OD

Measured: normalized growth

Nc1c2c(nc3ccccc13)CCCC2
active: S. cerevisiae deletion strains, locus YNL248C, strain rpa49, hits give low values 0.84
inactive: S. cerevisiae deletion strains, locus YKL068W, hits give low values 1.01 | S. cerevisiae deletion strains, locus YKL085W, strain MDH1 (second series), hits give low values 1.01 | S. cerevisiae deletion strains, locus YKL085W, strain MDH1, hits give low values 1.01 | S. cerevisiae deletion strains, locus YKL160W, strain elf1, hits give low values 1.01 | S. cerevisiae deletion strains, locus YKL190W, strain CNB1, hits give low values 1.02 | S. cerevisiae deletion strains, locus YKR001C, strain vps1, hits give low values 0.998 | S. cerevisiae deletion strains, locus YKR026C, strain gcn3, hits give low values 0.986 | S. cerevisiae deletion strains, locus YKR091W, strain srl3, hits give low values 0.994 | S. cerevisiae deletion strains, locus YLL001W, strain dnm1, hits give low values 0.989 | S. cerevisiae deletion strains, locus YLL026W, hits give low values 0.99 | S. cerevisiae deletion strains, locus YLL041C, strain sdh2, hits give low values 0.982 | S. cerevisiae deletion strains, locus YLR027C, strain aat2, hits give low values 0.984 | S. cerevisiae deletion strains, locus YLR039C, strain RIC1, hits give low values 1.09 | S. cerevisiae deletion strains, locus YLR058C, strain SHM2, hits give low values 1.02 | S. cerevisiae deletion strains, locus YLR102C, strain apc9, hits give low values 1.01 | S. cerevisiae deletion strains, locus YLR113W, strain HOG1, hits give low values 1.02 | S. cerevisiae deletion strains, locus YLR221C, strain rsa3, hits give low values 0.963 | S. cerevisiae deletion strains, locus YLR258W, strain gsy2, hits give low values 1 | S. cerevisiae deletion strains, locus YLR262C, strain YPT6 (second series), hits give low values 1.01 | S. cerevisiae deletion strains, locus YLR262C, strain YPT6, hits give low values 1.1 | S. cerevisiae deletion strains, locus YLR268W, strain sec22, hits give low values 1.01 | S. cerevisiae deletion strains, locus YLR320W, strain mms22, hits give low values 0.947 | S. cerevisiae deletion strains, locus YLR330W, strain CHS5, hits give low values 1.01 | S. cerevisiae deletion strains, locus YLR342W, strain FKS1 (second series), hits give low values 1 | S. cerevisiae deletion strains, locus YLR342W, strain FKS1, hits give low values 0.999 | S. cerevisiae deletion strains, locus YLR357W, strain rsc2, hits give low values 0.994 | S. cerevisiae deletion strains, locus YLR370C, strain arc18, hits give low values 1.01 | S. cerevisiae deletion strains, locus YLR371W, strain rom2, hits give low values 1.03 | S. cerevisiae deletion strains, locus YLR384C, strain iki3, hits give low values 0.99 | S. cerevisiae deletion strains, locus YLR418C, strain cdc73, hits give low values 1.03 | S. cerevisiae deletion strains, locus YML016C, strain PPZ1, hits give low values 1.01 | S. cerevisiae deletion strains, locus YML032C, strain rad52, hits give low values 1.01 | S. cerevisiae deletion strains, locus YML120C, strain ndi1, hits give low values 1 | S. cerevisiae deletion strains, locus YML124C, strain tub3, hits give low values 1.02 | S. cerevisiae deletion strains, locus YMR058W, strain fet3, hits give low values 0.979 | S. cerevisiae deletion strains, locus YMR078C, strain ctf18, hits give low values 1.02 | S. cerevisiae deletion strains, locus YMR125W, strain sto1, hits give low values 1.01 | S. cerevisiae deletion strains, locus YMR129W, hits give low values 0.99 | S. cerevisiae deletion strains, locus YMR205C, strain PFK2, hits give low values 1.01 | S. cerevisiae deletion strains, locus YMR223W, strain ubp8, hits give low values 1.01 | S. cerevisiae deletion strains, locus YMR231W, strain pep5, hits give low values 0.976 | S. cerevisiae deletion strains, locus YMR263W, strain SAP30, hits give low values 1.01 | S. cerevisiae deletion strains, locus YMR307W, strain GAS1, hits give low values 0.999 | S. cerevisiae deletion strains, locus YNL067W, strain RPL9B, hits give low values 0.998 | S. cerevisiae deletion strains, locus YNL071W, strain lat1, hits give low values 1 | S. cerevisiae deletion strains, locus YNL128W, strain TEP1, hits give low values 1.01 | S. cerevisiae deletion strains, locus YNL153C, strain GIM3, hits give low values 0.994 | S. cerevisiae deletion strains, locus YNL175C, strain NOP13, hits give low values 0.99 | S. cerevisiae deletion strains, locus YNL183C, strain NPR1, hits give low values 0.954 | S. cerevisiae deletion strains, locus YNL197C, strain WHI3, hits give low values 1.01 | S. cerevisiae deletion strains, locus YNL209W, strain ssb2, hits give low values 1.01 | S. cerevisiae deletion strains, locus YNL224C, strain SQS1, hits give low values 0.995 | S. cerevisiae deletion strains, locus YNL233W, strain BNI4, hits give low values 0.999 | S. cerevisiae deletion strains, locus YNL250W, strain rad50, hits give low values 1.03 | S. cerevisiae deletion strains, locus YNL271C, strain bni1, hits give low values 1.02 | S. cerevisiae deletion strains, locus YNL298W, strain CLA4, hits give low values 1.02 | S. cerevisiae deletion strains, locus YNL307C, strain MCK1, hits give low values 1.02 | S. cerevisiae deletion strains, locus YNL322C, strain KRE1 (second series), hits give low values 1.01 | S. cerevisiae deletion strains, locus YNL322C, strain KRE1, hits give low values 1.01 | S. cerevisiae deletion strains, locus YNR049C, strain mso1, hits give low values 0.975 | S. cerevisiae deletion strains, locus YNR052C, strain pop2, hits give low values 1 | S. cerevisiae deletion strains, locus YOL006C, strain TOP1, hits give low values 1.05 | S. cerevisiae deletion strains, locus YOL012C, strain htz1 0.82 | S. cerevisiae deletion strains, locus YOL147C, strain pex11, hits give low values 1.01 | S. cerevisiae deletion strains, locus YOR001W, strain rrp6, hits give low values 0.925 | S. cerevisiae deletion strains, locus YOR061W, strain CKA2, hits give low values 1.02 | S. cerevisiae deletion strains, locus YOR069W, strain VPS5, hits give low values 1.01 | S. cerevisiae deletion strains, locus YOR070C, strain gyp1, hits give low values 0.975 | S. cerevisiae deletion strains, locus YOR080W, strain dia2, hits give low values 0.969 | S. cerevisiae deletion strains, locus YOR083W, strain WHI5 (second series), hits give low values 0.962 | S. cerevisiae deletion strains, locus YOR083W, strain WHI5, hits give low values 0.994 | S. cerevisiae deletion strains, locus YOR106W, strain vam3, hits give low values 0.997 | S. cerevisiae deletion strains, locus YOR136W, strain idh2, hits give low values 1.02 | S. cerevisiae deletion strains, locus YOR144C, strain elg1, hits give low values 1.02 | S. cerevisiae deletion strains, locus YOR184W, strain ser1, hits give low values 1.04 | S. cerevisiae deletion strains, locus YOR231W, strain MKK1, hits give low values 0.985 | S. cerevisiae deletion strains, locus YOR265W, strain rbl2, hits give low values 0.99 | S. cerevisiae deletion strains, locus YOR270C, strain vph1, hits give low values 0.888 | S. cerevisiae deletion strains, locus YOR290C, strain snf2, hits give low values 0.971 | S. cerevisiae deletion strains, locus YOR316C, strain cot1, hits give low values 1.02 | S. cerevisiae deletion strains, locus YPL051W, strain arl3, hits give low values 0.951 | S. cerevisiae deletion strains, locus YPL055C, strain LGE1, hits give low values 1.02 and 0.992 | S. cerevisiae deletion strains, locus YPL078C, strain atp4, hits give low values 1.02 | S. cerevisiae deletion strains, locus YPL106C, strain sse1, hits give low values 0.982 | S. cerevisiae deletion strains, locus YPL240C, strain hsp82, hits give low values 0.987 | S. cerevisiae deletion strains, locus YPL241C, strain CIN2, hits give low values 1.01 | S. cerevisiae deletion strains, locus YPL256C, strain CLN2, hits give low values 0.995 | S. cerevisiae deletion strains, locus YPR119W, strain clb2, hits give low values 1.01 | S. cerevisiae deletion strains, locus YPR141C, strain kar3, hits give low values 1.01 | S. cerevisiae deletion strains, locus YPR163C, strain tif3, hits give low values 1.01 | S. cerevisiae deletion strains, locus YPR167C, strain met16, hits give low values 1.02 | S. cerevisiae deletion strains, strain wtn01, hits give low values 1.02 | S. cerevisiae strains, strain wild type, hits give low values 1.02
